Inconclusive results are not listed. Unmarked numbers belong to inactive results. Calls of active or inactive are those of the source. Calls follow the shape of the dose curve; as a rule, active = well fitted inhibition curve with a large enough effect; inconclusive = small, poorly fitted or top-dose-only effect; inactive = no such curve, though single readings can be large or run the other way.
tested on: Zika virus NS2B-NS3 protease (linked construct); assay: Primary screen NINDS Rhodamine qHTS for Zika virus inhibitors (AID 1347160); conditions: purified NS2B-NS3 protease, Rhodamine110 substrate fluorescence; series mostly up to 57.1 µM; activity change, negative = inhibition: at the top concentration; also: nearly all actives have a fitted effect of over 55% in size
Outline: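 Aprotinin served as in-plate control. Conditions: 25 nM linked NS2B-NS3, pH 8.0 Tris buffer, titrated compounds, 15 min preincubation and 15 min reaction with 1.5 microM Rhod110 substrate at room temperature.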
% is scaled to controls: 0 for no effect and ±100 for the full control effect; potency is read from the fitted curve at half-maximal effect.

Going from `COc1cc(/C=C/CO)cc(OC)c1O[C@@H]1O[C@H](CO[C@@H]2O[C@H](CO)[C@@H](O)[C@H](O)[C@H]2O)[C@@H](O)[C@H](O)[C@H]1O` to `OC[C@H]1O[C@@H](Oc2cc(O)c3c(c2)O[C@@H](c2ccc(O)cc2)[C@H](O)C3)[C@H](O)[C@@H](O)[C@@H]1O`, the “activity change, negative = inhibition” value rises from 1.78% [at 33.1 µM] to 33.3% [at 33.1 µM].

First: CC(C)CC1NC(=O)C(C)NC(=O)C(CC(C)C)OC(=O)CCCNC1=O (centres undefined)
Second: CC1OC2OC(=O)C3(C)CC4=C(CO)C5=C(CC(=O)C4(C)C(C1=O)C23)C(C)(C)OC(=O)C5 (centres undefined)
The “activity change, negative = inhibition” value of the first is lower: -23.7% [at 33.1 µM] for the first, -1.2% [at 33.1 µM] for the second.

Compared with `COc1ccc(-c2cnc(-c3cccc4c3-c3ccccc3C4=O)o2)cc1`, `COc1c2cc(c(O)c1OC)-c1cc(ccc1O)CCC(O)CCCC2` (centres undefined) is lower in “activity change, negative = inhibition” value: 9.87% [at 33.1 µM] for the first, -14.2% [at 33.1 µM] for the second.

`COc1cc2c(cc1OC)[C@@H]1[C@H](O)[C@@H](OC)C=C3CCN(C2)[C@H]31` was tested, and the “activity change, negative = inhibition” value was 31.9% [at 33.1 µM].

In the case of `C/C=C(\C)C(=O)O[C@H]1[C@@H](O[C@]2(COC(=O)CC(C)C)O[C@H](COC(=O)C(C)CC)[C@@H](OC(C)=O)[C@@H]2O)O[C@H](COC(C)=O)[C@@H](O)[C@@H]1O` (some centres undefined), the “outcome” value is reported as “inactive [at 15.1 µM]”.
For `C[C@@H]1C(=O)OC[C@H]2C(C(=O)O)=C[C@@H]3CC(C)(C)C[C@]312`, the “outcome” value was “inactive”.
For `OC1CCC(Nc2ncc3nc(Nc4c(F)cc(F)cc4F)n([C@H]4CCOC4)c3n2)CC1` (some centres undefined), the “outcome” value was “inactive”.
For `CC(=O)c1ccc2c(c1)C(O)C(C(C)(C)O)O2` (centres undefined), the “outcome” value was “inactive”.
`CC1CCN(C(=O)CC#N)CC1N(C)c1ncnc2[nH]ccc12` (centres undefined) was tested, and the “outcome” value was “inactive”.
`C=C[C@H]1[C@H](O[C@@H]2O[C@H](CO)[C@@H](O)[C@H](O)[C@H]2O)OC=C(C(=O)OC)[C@H]1CC(=O)O` was tested, and the “outcome” value was “inactive [at 33.1 µM]”.
For `CCOc1ccc(S(=O)(=O)n2c(C)nc3ccccc32)cc1`, the “outcome” value was “inactive [at 33.1 µM]”.
For `CC1=CC(=O)CC(C)(C)[C@@]1(O)CC[C@@H](C)O[C@@H]1O[C@H](CO)[C@@H](O)[C@H](O)[C@H]1O`, the “outcome” value was “inactive [at 33.1 µM]”.
For `CC(C)CN(C[C@@H](O)[C@H](Cc1ccccc1)NC(=O)O[C@@H]1CO[C@H]2OCC[C@H]21)S(=O)(=O)c1ccc(N)cc1`, the “outcome” value was “inactive”.
With `O=C(c1cn(Cc2cncn2Cc2ccc(Br)cc2)cc1-c1cccc2ccccc12)N1CCOCC1` the “outcome” value was “inactive”.

First: COC1CC(OC2CCC3(C)C(=CCC4C3C(OC(C)=O)C(OC(=O)/C=C/c3ccccc3)C3(C)C(C(C)O)CCC43O)C2)OC(C)C1OC1CC(OC)C(OC2OC(C)C(OC3OC(CO)C(O)C(O)C3O)C(OC)C2O)C(C)O1 (centres undefined)
Second: C/C=C(\C)C(=O)O[C@@H]1CC2[C@@H](CC=C3C[C@@H](O[C@H]4C[C@H](OC)[C@H](O[C@H]5C[C@H](OC)[C@H](O[C@@H]6O[C@H](C)[C@@H](O[C@H]7C[C@H](OC)[C@H](O[C@@H]8O[C@H](CO)[C@@H](O)[C@H](O)[C@H]8O)[C@@H](C)O7)[C@H](OC)[C@H]6O)[C@@H](C)O5)[C@@H](C)O4)CC[C@@]32C)[C@@]2(O)CC[C@H](C(C)=O)[C@@]12C (some centres undefined)
The activity change, negative = inhibition of the first is higher: 23.5% [at 10.7 µM] for the first, 18.6% [at 10.7 µM] for the second.

Compared with `CC1=C(C)C(=O)OC(C(C)C2CCC3C4CC=C5CC(OC6OC(COC7OC(CO)C(O)C(O)C7O)C(O)C(O)C6O)CC(O)C5(C)C4CCC23C)C1` (centres undefined), `COCC1OC(OC(C)(C)C2CCC3(C)C=C(C4CCC5C4(C)CC(O)C4OC(C(C)(C)OC6OC(CO)C(O)C(O)C6NC(C)=O)CCC45C)CCC3O2)C(NC(C)=O)C(O)C1O` (centres undefined) is lower in “activity change, negative = inhibition” value: 21% [at 15.1 µM] for the first, -2.64% [at 15.1 µM] for the second.

For `CC(=O)NC1C(OC(C)(C)C2CCC3(C)C=C(C4CCC5C4(C)CC(O)C4OC(C(C)(C)O)CCC45C)CCC3O2)OC(CO)C(O)C1O` (centres undefined), the “activity change, negative = inhibition” value was -7.44% [at 15.1 µM].

Compared with `CC(C)[C@@H]1C(=O)N(S(C)(=O)=O)[C@@H]2CCN(C(=O)/C=C/CN3CCCCC3)[C@H]21`, `Cc1[nH]nc(C(F)(F)F)c1Cc1sc2c(c1C(=O)N1C[C@](C)(O)CO1)c(=O)n(C)c(=O)n2C(C)C` is lower in “activity change, negative = inhibition” value: 7.23% for the first, -3.28% for the second.

First: COc1ccc(C2=N[C@@H](c3ccc(Cl)cc3)[C@@H](c3ccc(Cl)cc3)N2C(=O)N2CCNC(=O)C2)c(OC(C)C)c1
Second: COc1cc(OC)cc(C(=O)Nc2ccc(Cl)c(-c3nc4ccc(N(C)C)cc4[nH]3)c2)c1
The “activity change, negative = inhibition” value of the first is lower: -4.93% for the first, 29.6% for the second.

First: Cc1nc2sc(C(=O)NCc3ccncc3)c(N)c2c(C)c1Cl
Second: CNC(=O)c1ccccc1Nc1nc(Nc2ccc3c(c2OC)CCCC(N2CCN(CCO)CC2)C3)ncc1Cl (centres undefined)
The “activity change, negative = inhibition” value of the first is lower: -7.41% for the first, 151% for the second.

First: COc1cc2ncnc(Nc3cccc(O)c3)c2cc1OC
Second: NCCCNc1ccc(Nc2nccc(Nc3cc(C4CC4)[nH]n3)n2)cc1
The “activity change, negative = inhibition” value of the first is lower: 10.8% for the first, 85.2% for the second.

Compared with `O=C(O)c1cccc(S(=O)(=O)N2CCc3ccccc3C2)c1`, `C[C@@H]1COCCN1c1cc(C2(S(C)(=O)=O)CC2)nc(-c2cccc3[nH]ccc23)n1` is higher in “activity change, negative = inhibition” value: -0.259% for the first, 15.9% for the second.

Compared with `CC1(O)CCCC2(C)C1CCC13CC(CO)C(CCC12)C3` (centres undefined), `C/C(=C\CCC1(C)C2CCC(C2)C1(C)O)C(=O)O` (centres undefined) is lower in “activity change, negative = inhibition” value: 16% for the first, -15.9% for the second.

Compared with `CN(C)CCCCC(=O)Nc1ccc(NC(=S)NC(=O)c2ccc(C(C)(C)C)cc2)cc1`, `CC(C)(F)C[C@@H](N[C@@H](c1ccc(-c2ccc(S(C)(=O)=O)cc2)cc1)C(F)(F)F)C(=O)NC1(C#N)CC1` is lower in “activity change, negative = inhibition” value: 617% for the first, -6.26% for the second.

First: C=C1C(=O)O[C@@H]2[C@H]1CCC(C)=C1CCC(=O)O[C@]12C
Second: COc1c(Nc2ncc(Cl)c(N[C@H]3[C@@H](C(N)=O)[C@@H]4C=C[C@H]3C4)n2)ccc2c1CC[C@@H](N1CCOCC1)CC2
The “activity change, negative = inhibition” value of the first is lower: -15.7% for the first, 43.3% for the second.

`O=C1OCc2cc3cccc(O[C@@H]4O[C@H](CO)[C@@H](O)[C@H](O)[C@H]4O)c3c(O)c21` was tested, and the Potency was 11.2 µM (active).

From PubChem BioAssay (NCATS)
